Source: ChEMBL document CHEMBL1157539, “Thousands of chemical starting points for antimalarial lead identification” (Nature, 2010)
Values joined by “and” are separate entries in the source; they are usually repeats but may differ in a detail not shown here. Identical values can stand only once.

Assays:
Assay type in all cases: functional
[1] = tested on: Plasmodium falciparum; assay: GSK_TCMDC: Inhibition of Plasmodium falciparum 3D7 in whole red blood cells, using parasite LDH activity as an index of growth. Test compounds present at 2uM
[2] = tested on: Plasmodium falciparum; assay: GSK_TCMDC: Inhibition of Plasmodium falciparum Dd2 in whole red blood cells, using parasite LDH activity as an index of growth. Test compounds present at 2uM
[3] = tested on: HepG2; assay: GSK_TCMDC: Percent inhibition of human HepG2 cell line. Test compounds present at 10uM.

O=C1OC2(CN1CC1CCN(Cc3ccc(O)c(Cl)c3)CC1)c1ccccc1-c1ccccc12
Inhibition [1]: 97% | Inhibition [2]: 96% | Inhibition [3]: 32%

CN1CCC=C(C(=O)NCC(C)(C)c2nc(-c3ccc(Cl)c(O)c3)c(-c3ccncc3)[nH]2)C1.Cl
Inhibition [1]: 96% | Inhibition [2]: 96% | Inhibition [3]: 39%

NC1=NC(c2ccccc2)(c2cccc(O)c2)C(=O)N1CCCc1ccccc1 (stereo not drawn)
Inhibition [1]: 85% and 98% | Inhibition [2]: 38% and 93% | Inhibition [3]: 0%

Nc1ncc(-c2ccccc2)cc1/C=C/c1cccnc1
Inhibition [1]: 91% | Inhibition [2]: 9% | Inhibition [3]: 33%

Cc1ccc(Sc2ccc(NC(=O)CN3CCN(C(=O)c4ccco4)CC3)cc2)cc1C
Inhibition [1]: 92% | Inhibition [2]: 84% | Inhibition [3]: 14%

COc1ccc(CCNc2nc(SCc3ccccc3Cl)nc3ccccc23)cc1OC
Inhibition [1]: 94% | Inhibition [2]: 2% | Inhibition [3]: 27%

Cl.O=C(NCCCCN1CCC(O)(c2ccc3c(c2)OCO3)CC1)c1ccc(NC(=O)c2ccc(Cl)cc2)cc1
Inhibition [1]: 86% | Inhibition [2]: 6% | Inhibition [3]: 15%

Cc1cc(N[C@@H](Cc2ccccc2)C(=O)Nc2ccccc2)nc(NCCN2CCCC2)n1.O=C(O)C(F)(F)F
Inhibition [1]: 94% | Inhibition [2]: 0% | Inhibition [3]: 8%

Cl.N#CC1(CCCNCCc2ccc(O)cc2)CCCc2c(O)cccc21 (stereo not drawn)
Inhibition [1]: 95% | Inhibition [2]: 3% | Inhibition [3]: 0%

Oc1ccc2[nH]cc(C3CCN(CCC(c4ccccc4)c4ccccc4)CC3)c2c1
Inhibition [1]: 90% | Inhibition [2]: 42% | Inhibition [3]: 27%

Cc1c(Cl)cccc1S(=O)(=O)Nc1cccc(CCN2CCC(N3CCCCC3)CC2)c1
Inhibition [1]: 100% | Inhibition [2]: 82% | Inhibition [3]: 38%

Nc1ccc2[nH]cc(C3CCN(CCC4CCN(C(=O)/C=C/c5ccc(Cl)c(Cl)c5)CC4)CC3)c2n1
Inhibition [1]: 100% | Inhibition [2]: 78% | Inhibition [3]: 27%

O=C(O)C(F)(F)F.O=c1[nH]ccc2nc(N[C@@H]3CCNC3)nc(Nc3cccc(S(=O)(=O)N4CCOCC4)c3)c12
Inhibition [1]: 90% | Inhibition [2]: 98% | Inhibition [3]: 0%

CN1CCC(c2csc3ccc(NC(=O)Nc4ccc(-c5ccncc5)c5ccccc45)cc23)CC1
Inhibition [1]: 98% | Inhibition [2]: 71% | Inhibition [3]: 8%

O=C(O)C(F)(F)F.OCC1CCN(Cc2ccc(-c3ccc(-c4nc5cc(F)ccc5[nH]4)s3)cc2)CC1
Inhibition [1]: 100% | Inhibition [2]: 98% | Inhibition [3]: 14%

Cc1ccccc1C1CCN(C2CCC(NC(=O)/C=C/c3c[nH]c4ccccc34)CC2)CC1 (stereo not drawn)
Inhibition [1]: 100% | Inhibition [2]: 51% | Inhibition [3]: 30%

Cc1cc(OCCCN2CCC(NS(=O)(=O)c3ccc(Cl)c(Cl)c3)C2)c2ccccc2n1 (stereo not drawn)
Inhibition [1]: 87% | Inhibition [2]: 37% | Inhibition [3]: 28%

Cc1cccc2nc(-c3cccc(-c4cccc(CN5CCN(c6ccncc6)CC5)c4)c3)[nH]c12.O=C(O)C(F)(F)F
Inhibition [1]: 100% | Inhibition [2]: 96% | Inhibition [3]: 47%

O=C(O)C(F)(F)F.O=C1CCCN1CCCNCc1ccc(-c2cccc(-c3nc4ccccc4[nH]3)c2)cc1
Inhibition [1]: 96% | Inhibition [2]: 0% | Inhibition [3]: 19%

COc1cc(Cc2cnc(N)nc2N)cc(OCCCOc2ccccc2)c1OC
Inhibition [1]: 94% | Inhibition [2]: 2% | Inhibition [3]: 7%

O=C(N[C@@H](Cc1ccccc1)C(=O)NC1CCCCCC1)c1ccc(O)c(-c2ccc(Cl)c(Cl)c2)c1
Inhibition [1]: 92% | Inhibition [2]: 99% | Inhibition [3]: 0%

CCOC(=O)C1=C(C)NC2=C(C(=O)CC(C)(C)C2)C1c1ccc(Cl)cc1 (stereo not drawn)
Inhibition [1]: 96% | Inhibition [2]: 84% | Inhibition [3]: 4%

Cc1cccc2nc(-c3ccc(-c4cccc(NC(=O)CN5CCN(C)CC5)c4)s3)[nH]c12
Inhibition [1]: 96% | Inhibition [2]: 51% | Inhibition [3]: 7%

Cc1cnc2cc3c(cc2c1N1CCN(C)CC1)NCC3
Inhibition [1]: 100% | Inhibition [2]: 69% | Inhibition [3]: 12%

CCN(c1ccccc1)S(=O)(=O)c1ccc(NC(=O)c2cc(-c3cc(C)ccc3O)n[nH]2)cc1
Inhibition [1]: 99% | Inhibition [2]: 55% | Inhibition [3]: 49%

COc1cc(C(=O)NC2CCN(Cc3ccccc3)CC2)ccc1-c1nc2c(Cl)cc(C(F)(F)F)cc2[nH]1
Inhibition [1]: 100% | Inhibition [2]: 56% | Inhibition [3]: 7%

COc1ccc(NC(=O)c2ccc(-c3ccc(-c4cccnc4)cc3)c(C)c2)cc1OCCN(C)C.Cl
Inhibition [1]: 99% | Inhibition [2]: 73% | Inhibition [3]: 24%

CCCC1(NC[C@@H](O)[C@H](Cc2ccccc2)NC(=O)c2cc(NCC)cc(N3CCCCS3(=O)=O)c2)CCC1.Cl
Inhibition [1]: 100% | Inhibition [2]: 86% | Inhibition [3]: 0%

Cn1cnc(CCNC(=O)c2cccc(-c3ccc(-c4nc5cc(F)ccc5[nH]4)cc3)c2)c1
Inhibition [1]: 88% | Inhibition [2]: 5% | Inhibition [3]: 26%

CC(C)Cn1c2ccccc2c2nc3nc(N)nc(N)c3nc21
Inhibition [1]: 93% | Inhibition [2]: 0% | Inhibition [3]: 36%

Cc1cc(NC(=O)c2coc3cc(F)c(N4CC(C)N(C)C(C)C4)cc23)ccc1-n1ccnc1.Cl (stereo not drawn)
Inhibition [1]: 96% | Inhibition [2]: 42% | Inhibition [3]: 0%
